A number with no mark means an inactive call. Results filed as inconclusive are left out. Entries that show only a call come without a potency. Calls of active or inactive are those of the source. The call rests on the fitted dose curve; in most records, active means well fitted curve in the direction sought with a large enough effect; inconclusive means small, poorly fitted or top-dose-only effect, or another doubt; inactive means no such curve, though single readings can be large; an effect the other way counts as inactive or inconclusive. *1 amine or outer side, *2 acyl side, *3 side chain or, on linkers, in order; H or OH if unused. Where a SMILES comes first, the peptide text is derived from it. [ ]: non-standard residue; d: D form. The star is where a group is joined. ξ: configuration not given here. X9 = CCC(C)(N*)C(=O)C1CC[C@@H](C(=O)N[C@@H](Cc2ccccc2)C(=O)NCC(=O)O)N1; X8 = O=C([C@@H]1CC(O)CN1[*:1])[*:2]; aIle = CC[C@@H](C)[C@H](N)C(=O)O; Thr(3ξ) = CC(O)[C@H](N)C(=O)O; ξIva = CCC(C)(N)C(=O)O; Aib = CC(C)(N)C(=O)O
Columns and labels:
[1] = molecular target: Glutathione peroxidase 1 (Homo sapiens) (UniProt P07203); assay: Primary qHTS Assay for Inhibitors of Recombinant Selenoprotein Glutathione Peroxidase 1 (GPX1) (AID 1845191); further: nearly all actives have a fitted effect of over 65% in size
Method in brief: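 NADPH consumption tracked by fluorescence at 340/450 nm between t=0 and t=15 min, room temperature. Final mix: 10 nM GPX1, 100 nM glutathione reductase, 1 mM GSH, 0.5 mM NADPH, 0.5 mM cumene hydroperoxide, 0.01% BSA; 30 min compound–enzyme preincubation.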

[2] = molecular target: Phospholipid hydroperoxide glutathione peroxidase GPX4 (Homo sapiens) (UniProt P36969); assay: Primary qHTS Assay for Inhibitors of Recombinant Selenoprotein Glutathione Peroxidase 4 (GPX4) (AID 1845192); further: nearly all actives have a fitted effect of over 65% in size; on activity change, negative = inhibition: series mostly up to about 50 µM
Method in brief: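 NADPH consumption followed by fluorescence at 340/450 nm, t=0 and after 15 min at room temperature. Reaction started with cumene hydroperoxide (0.5 mM final) after 30 min compound–GPX4 preincubation; final 200 nM GPX4, 100 nM GR, 1 mM GSH, 0.5 mM NADPH.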

[3] = molecular target: Luciferin 4-monooxygenase (Photinus pyralis) (UniProt P08659); assay: Primary firefly luciferase (FLuc) qHTS assay for identification of artifact compounds. (AID 1845220); further: nearly all actives have a fitted effect of over 60% in size; further: potency means the concentration at half of the fitted maximal effect; on activity change, negative = inhibition: series mostly up to about 54 µM
Method in brief: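 Cell-free, 1536-well qHTS. Buffer pH 7.6 with 0.01% Tween-20 and 0.05% BSA; 10 uM D-luciferin, 10 uM ATP; 10 nM P. pyralis luciferase; luminescence after 5 min.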

[4] = Primary fluorescence-based thiol-reactive (MSTI) qHTS assay for identification of artifact compounds. (AID 1845221); further: nearly all actives have a fitted effect of over 65% in size; further: potency means the concentration at half of the fitted maximal effect;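 on activity change, negative = thiol reactive: series mostly up to about 54 µM; thiol-reactive compounds lower the probe fluorescence signal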
Method in brief: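 Curve-fitted percent inhibition (4-parameter Hill) derived from fluorescence, Ex 525/Em 598 nm, scaled with Acetyl-MSTI and MSTI; 1 h incubation at room temperature.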

Sequence of Glutathione peroxidase 1 (Homo sapiens) (P07203 whole entry, looked up): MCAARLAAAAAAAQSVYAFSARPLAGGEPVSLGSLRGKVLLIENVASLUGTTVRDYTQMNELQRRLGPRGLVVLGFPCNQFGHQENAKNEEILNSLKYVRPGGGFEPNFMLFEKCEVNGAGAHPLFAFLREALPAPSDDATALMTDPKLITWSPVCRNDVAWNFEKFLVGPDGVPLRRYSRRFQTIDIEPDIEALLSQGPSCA
Sequence of Phospholipid hydroperoxide glutathione peroxidase GPX4 (Homo sapiens) (P36969 whole entry, looked up): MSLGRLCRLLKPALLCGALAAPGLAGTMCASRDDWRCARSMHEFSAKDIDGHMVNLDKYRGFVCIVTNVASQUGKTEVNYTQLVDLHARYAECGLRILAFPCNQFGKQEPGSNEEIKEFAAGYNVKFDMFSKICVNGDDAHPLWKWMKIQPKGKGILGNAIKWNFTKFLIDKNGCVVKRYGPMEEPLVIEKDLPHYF

Row | Compound | Potency [1] | Potency [2] | Potency [3] | Potency [4] | activity change, negative = inhibition [3] | activity change, negative = thiol reactive [4] | outcome [3]
1 | COc1c2cc(c(O)c1OC)CCCCC(O)CCc1ccc(O)c-2c1 (centres undefined) | inactive | inactive | inactive | inactive |  |  | 
2 | O=C(O)c1ccncc1Nc1nn(CCN2CCC(F)(F)CC2)c2ccc(F)cc12 | inactive | inactive | inactive | 1.34 µM (active) |  |  | 
3 | COc1cc(C(=O)OC[C@H]2O[C@@H](OC(C)(C)C(=O)O)[C@H](O)[C@@H](O)[C@@H]2O)cc(OC)c1O | inactive | inactive | inactive | inactive |  |  | 
4 | COc1ccc(/C=C/C(=O)N2CCCC2)cc1 | inactive | inactive | inactive | inactive |  |  | 
5 | CCC(C)C(=O)OC[C@H]1O[C@H](O[C@H]2O[C@H](CO)[C@@H](O)[C@H](O)[C@H]2O)[C@H](O)[C@@H](O)[C@@H]1O (some centres undefined) | inactive | inactive | inactive | inactive |  |  | 
6 | C/C=C(\C)C(=O)OC[C@H]1O[C@@H](O[C@H]2[C@@H](O[C@H]3O[C@H](COC(=O)/C(C)=C/C)[C@@H](O)[C@H](O)[C@H]3O[C@@H]3O[C@H](COC(=O)/C(C)=C/C)[C@@H](O)[C@H](OC(=O)/C(C)=C/C)[C@H]3O)O[C@H](COC(=O)/C(C)=C/C)[C@@H](O)[C@@H]2O)[C@H](O)[C@@H](O)[C@@H]1O | inactive | inactive |  |  | 3.11% [at 11.6 µM] | 8.85% [at 11.5 µM] | 
7 | NC[C@H]1CCC[C@@H](CNC(=O)[C@@H](Cc2c[nH]c3ccccc23)NC(=O)N2CCC3(C=Cc4ccccc43)CC2)C1 | inactive | inactive | inactive | inactive |  |  | 
8 | CC(=O)OC(C)(C)/C=C/C(=O)[C@](C)(O)C1[C@H](O)C[C@@]2(C)[C@@H]3CC=C4[C@@H](C[C@H](O[C@@H]5O[C@H](CO)[C@@H](O)[C@H](O)[C@H]5O)C(=O)C4(C)C)[C@]3(C)C(=O)C[C@]12C (some centres undefined) | inactive | inactive | inactive | inactive |  |  | 
9 | COc1ccc(-n2c(=O)[nH]c3cc(C(=O)NCc4ccc(Cl)cc4)sc3c2=O)nc1OC | inactive | inactive | inactive | inactive |  |  | 
10 | CC[C@@H](Nc1c(Nc2cccc(C(=O)N(C)C)c2O)c(=O)c1=O)c1ccc(C)o1 | inactive | inactive | inactive | 2.38 µM (active) |  |  | 
11 | C=C(C(=O)O)[C@@H]1CC[C@@]2(C)CC[C@@H](O)C(=C)C2C1 (some centres undefined) | inactive | inactive | inactive | 23.8 µM (active) |  |  | 
12 | CC(C/C=C/C(C)(C)O)C1CCC(C)(O)C(O)C1 (centres undefined) | inactive | inactive | inactive | inactive |  |  | 
13 | CC1=C(CO)CC(C(C)C2CCC3C4CC=C5CC(OC6OC(COC7OC(CO)C(O)C(O)C7O)C(O)C(O)C6O)CC(O)C5(C)C4CCC23C)OC1=O (centres undefined) | inactive | inactive | inactive | inactive |  |  | 
14 | Cc1cccc(NC(=O)CN2CCC(c3ccccn3)CC2)c1 | inactive | inactive | inactive | inactive |  |  | 
15 | COC(=O)[C@]1(C)CCC[C@@]2(C)[C@@H]3CC[C@@H]4C[C@@]3(CC[C@@H]21)C[C@H]4C(=O)O | inactive | inactive | inactive | inactive |  |  | 
16 | CC1(C)[C@@H]2CC=C(CO[C@@H]3O[C@H](CO[C@@H]4OC[C@H](O)[C@H](O)[C@H]4O)[C@@H](O)[C@H](O)[C@H]3O)[C@H]1C2 | inactive | inactive | inactive | inactive |  |  | 
17 | CC(=O)O[C@@]1(C)[C@@H]2CC(=C(C)C)C(=O)C[C@@]2(C)CC[C@H]1OC(=O)C1(C)OC1C (some centres undefined) | inactive | inactive | inactive | inactive |  |  | 
18 | CC1OC(OC2CCC3(C)C(CCC4(C)C3C=CC35OCC6(CCC(C)(C)CC63)CCC45C)C2(C)CO)C(OC2OC(CO)C(O)C(O)C2O)C(O)C1OC1OC(CO)C(O)C(O)C1O (centres undefined) | inactive | inactive |  |  | 1.11% [at 11.6 µM] | 34% [at 11.5 µM] | 
19 | C[C@@H]1O[C@@H](O[C@@H]2[C@@H](O)[C@H](O[C@H]3[C@H](O[C@H]4CC[C@@]5(C)C(CC[C@]6(C)C5CC=C5[C@@H]7CC(C)(C)CC[C@]7(C(=O)O[C@@H]7O[C@H](CO)[C@@H](O)[C@H](O)[C@H]7O)CC[C@]56C)C4(C)C)O[C@H](C(=O)O)[C@@H](O)[C@@H]3O)OC[C@H]2O)[C@H](O)[C@H](O)[C@H]1O (some centres undefined) | inactive | inactive |  |  |  | 351% [at 11.5 µM] | inactive [at 11.6 µM]
20 | COC(=O)c1ccccc1O[C@@H]1O[C@H](CO[C@@H]2OC[C@@H](O)[C@H](O)[C@H]2O)[C@@H](O)[C@H](O)[C@H]1O | inactive | inactive | inactive | 5.19 µM (active) |  |  | 
21 | CC1C2=CC(=O)OC2(O)CC2C1C(OC(=O)c1ccccc1)C(OC(=O)c1ccccc1)C1(O)C2(C)CCC(O)C1(C)C(=O)O (centres undefined) | inactive | inactive | inactive | inactive |  |  | 

Row | Compound | Potency [1] | Potency [2] | Potency [3] | Potency [4] | activity change, negative = inhibition [3] | activity change, negative = thiol reactive [4] | outcome [3]
22 | Cc1ncc([N+](=O)[O-])n1C[C@H](O)CN1CCOCC1 | inactive | inactive | inactive | inactive |  |  | 
23 | Cc1cn2cc(CC(=O)N3CCC4(CC3)CN(Cc3ccc(-n5nccn5)cc3Cl)C4)nc2s1 | inactive | inactive | inactive | inactive |  |  | 
24 | C=C1CCC2[C@](C)(CCC[C@]2(C)C(=O)O)[C@H]1CC/C(C)=C/C(=O)OC (some centres undefined) | inactive | inactive | inactive | inactive |  |  | 
25 | CC[C@@H](C)[C@H](NC(=O)C(C)(C)NC(=O)[C@H](CCC(N)=O)NC(=O)C(C)(CC)NC(=O)[C@H](Cc1c[nH]c2ccccc12)NC(C)=O)C(=O)N[C@H](C(=O)NC(C)(C)C(=O)N[C@@H](CC(C)C)C(=O)NC(C)(C)C(=O)N1CCC[C@H]1C(=O)N[C@@H](CCC(N)=O)C(=O)NC(C)(C)C(=O)N1CC(O)C[C@H]1C(=O)NC(C)(CC)C(=O)C1CC[C@@H](C(=O)N[C@@H](Cc2ccccc2)C(=O)NCC(=O)O)N1)C(C)O (some centres undefined) (Ac-W[ξIva]Q[Aib][aIle][Thr(3ξ)][Aib]L[Aib]PQ[Aib][X8]-X9) | inactive | inactive |  |  | -13.1% [at 6.45 µM] | -2.24% [at 6.41 µM] | 
26 | CC1(C)CC[C@]2(C(=O)O)CC[C@]3(C)C(=CCC4[C@@]5(C)C[C@H](O)[C@H](O[C@@H]6O[C@H](CO)[C@@H](O)[C@H](O)[C@H]6O)[C@@](C)(CO)C5[C@H](O)C[C@]43C)[C@@H]2C1 (some centres undefined) | inactive | inactive | inactive | inactive |  |  | 
27 | C=C1C(=O)O[C@@H]2/C=C(\C)CC/C=C(\C(=O)O[C@@H]3O[C@H](CO)[C@@H](O)[C@H](O)[C@H]3O)CC[C@@H]12 | inactive | inactive | inactive | 4.12 µM (active) |  |  | 
28 | C[C@@H]1O[C@@H](O[C@H]2[C@H](OC(=O)[C@]34CCC(C)(C)C[C@H]3C3=CCC5[C@@]6(C)CC[C@H](O[C@@H]7O[C@H](CO[C@@H]8OC[C@H](O)[C@H](O)[C@H]8O)[C@@H](O)[C@H](O)[C@H]7O)C(C)(C)C6CC[C@@]5(C)[C@]3(C)C[C@H]4O)OC[C@@H](O)[C@@H]2O)[C@H](O)[C@H](O[C@@H]2OC[C@](O)(CO)[C@H]2O)[C@H]1O[C@@H]1OC[C@H](O)[C@H](O[C@@H]2OC[C@@H](O)[C@H](O)[C@H]2O)[C@H]1O (some centres undefined) | inactive | inactive |  |  | -1.94% [at 11.6 µM] | 415% [at 11.5 µM] | 
29 | C[C@@H]1CC[C@]2(C(=O)O)CC[C@]3(C)C(=CCC4[C@@]5(C)C[C@@H](O)[C@@H](O)C(C)(C)C5CC[C@]43C)C2[C@]1(C)O (some centres undefined) | inactive | inactive | inactive | inactive |  |  | 
30 | COc1ccc(C2COc3cc(O)ccc3C2)c(O)c1OC (centres undefined) | inactive | inactive | 19 µM (active) | inactive |  |  | 
31 | CCOc1ncc(S(=O)(=O)N2CCN(CC)CC2)cc1-c1nc2c(CC)n(CCOC)nc2c(=O)[nH]1 | inactive | inactive | inactive | inactive |  |  | 
32 | CNC(C)C(=O)NC(C(=O)N1CCCC1C(=O)Nc1cccc2ncccc12)C(C)C (centres undefined) | inactive | inactive | inactive | inactive |  |  | 
33 | O=C(/C=C/c1ccc(O)cc1)OC[C@H]1O[C@@H](O/C(=C\c2ccccc2)C(=O)O)[C@H](O)[C@@H](O)[C@@H]1O | inactive | inactive | inactive | inactive |  |  | 
34 | CC1(C)CCC[C@]2(C)C1CC=C(CO)[C@H]2CC/C(=C/CO)CO (some centres undefined) | inactive | inactive | inactive | inactive |  |  | 
35 | C[C@@H]1O[C@@H](O[C@@H]2\C=C/C=C\C=C/C=C\C[C@H](C)OC(=O)/C=C\[C@H]3O[C@@H]3C[C@H](O)C[C@]3(O)C[C@@H](O)[C@@H](C(=O)O)[C@H](C2)O3)[C@H](O)[C@H](N)[C@@H]1O | inactive | inactive | inactive | inactive |  |  | 
36 | CC1=C[C@H]2[C@@H](CC1=O)[C@H](C)C[C@H](O)[C@H]2C(C)C | inactive | inactive | inactive | inactive |  |  | 
37 | Cc1nc2cc(-c3cc(F)cc(C#N)c3)ccc2s1 | inactive | inactive | inactive | inactive |  |  | 
38 | CC1=C[C@H](O)[C@H]2C(C)(C)CCC[C@]2(C)[C@@]1(O)CO | inactive | inactive | inactive | inactive |  |  | 
39 | O=C(O)/C=C/c1ccc(O[C@@H]2O[C@H](CO)[C@@H](O)[C@H](O)[C@H]2O)cc1 | inactive | inactive | inactive | inactive |  |  | 
40 | C/C1=C\CC(C)(C)/C=C/C/C(C(=O)O)=C/CC1 | inactive | inactive | inactive | inactive |  |  | 
41 | O=C(OC(C(F)(F)F)C(F)(F)F)N1CCN(Cc2cccc(Oc3ccccc3)c2)CC1 | inactive | inactive | inactive | inactive |  |  | 
